Glyco luc inh – blocks N-linked glycosylation in D54 reporter cells | D54 ERlucT glycosylation luciferase reporter, 24 h; percent of 100 nM tunicamycin response | reporter increase, % at 12.5 µM | 360,000 tested, 0.23% active | AID 588692;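 active = mean luciferase reporter signal, scaled so untreated is 0 and the glycosylation-blocking control 100, at or above a set limit in every replicate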;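 also: luciferase carries N-glycosylation sites so blocking glycosylation raises the light; 0% = median of neutral control wells and 100% = median of 100 nM tunicamycin wells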
Casp6 inh – inhibitors of human caspase-6; purified caspase-6, Z-VEID-R110 cleavage fluorescence; inhibition, % at 12.5 µM; 350,000 tested, 0.53% active;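 active = mean inhibition across replicates at least about 35%, with every replicate also reaching that limit, limit read from the data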;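 also: 0% = median of neutral control wells and 100% = no fluorescence left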
Mot1-301 SUMO – blocks SUMOylation pathway, rescuing yeast Mot1-301 growth. S. cerevisiae Mot1-301 growth rescue, ATP luminescence, 38.5C; percent above DMSO median, 100 means doubled. growth rescue, % at 18.8 µM. 320,000 tested, 1% active;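 active = every valid replicate shows activation above 250% relative to neutral control wells; inactive = the rest, any valid replicate at or below 250%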;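 also: OY570 slx delta 5 strain wells were the positive control but not used for scaling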
NSD2 inh – NSD2 (human) methyltransferase inhibition; O96028; NSD2 peptide methylation, AlphaScreen, 120 min; inhibition, % at 12.5 µM; 310,000 tested, 0.54% active; AID 743445; in the data active = inhibition above about 50%
ALR inh – human ALR oxidase inhibition via reduced H2O2. P55789. purified ALR, DTT oxidation, H2O2 HRP-luminol luminescence. inhibition, % (no concentration beside the values). 290,000 tested, 3.8% active. AID 485317;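 active = mean replicate inhibition above about 79%, with every replicate also reaching it, limit read from the data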
CDK5 inh – blocks human CDK5/p35 kinase activity; Q00535+Q15078; Recombinant CDK5/p35, ADP-Glo luminescence, 60 min; inhibition, % at 10 µM; 330,000 tested, 0.01% active;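 active = highest replicate inhibition of at least 50% and at least 75% of replicates reaching 50%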;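 also: plate controls were DMSO neutral control for no effect and GW8510 at 10 µM for full effect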
Target sequence (Q00535 whole entry, looked up): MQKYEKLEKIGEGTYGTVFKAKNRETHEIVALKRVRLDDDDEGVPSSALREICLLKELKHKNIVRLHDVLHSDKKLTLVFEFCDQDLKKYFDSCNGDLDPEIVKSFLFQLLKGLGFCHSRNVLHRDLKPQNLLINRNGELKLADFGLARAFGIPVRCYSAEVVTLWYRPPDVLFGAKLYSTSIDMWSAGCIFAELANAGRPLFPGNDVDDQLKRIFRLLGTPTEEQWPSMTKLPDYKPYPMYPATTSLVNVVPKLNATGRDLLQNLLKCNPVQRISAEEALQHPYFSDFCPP
Target sequence (Q15078 whole entry, looked up): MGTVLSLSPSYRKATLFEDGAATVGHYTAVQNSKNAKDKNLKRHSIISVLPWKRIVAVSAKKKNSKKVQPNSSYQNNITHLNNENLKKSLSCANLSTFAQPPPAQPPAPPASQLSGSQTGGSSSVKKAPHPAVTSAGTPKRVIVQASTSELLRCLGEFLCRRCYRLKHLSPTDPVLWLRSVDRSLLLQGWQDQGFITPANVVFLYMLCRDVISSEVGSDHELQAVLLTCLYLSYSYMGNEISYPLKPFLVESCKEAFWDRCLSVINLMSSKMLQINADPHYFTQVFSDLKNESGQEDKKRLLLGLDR
* marks the source's active call; other numbers are inactive results; nt = no result shown. In the library only some 3.9% were active in any assay of this set; here they are far more common.

SMILES	Glyco luc inh	Casp6 inh	Mot1-301 SUMO	NSD2 inh	ALR inh	CDK5 inh
Cc1cc2cc(CNS(=O)(=O)c3ccccc3)ccc2n1C	-5.1	-0.5	195.5	nt	95.6*	-0.8
C[C@H](CO)N1C[C@H](C)[C@H](CN(C)C(=O)Nc2ccccc2)Oc2ccc(NC(=O)Nc3ccc(F)cc3)cc2CC1=O	nt	2.0	nt	nt	nt	nt
O=C(CSc1nnc(-c2ccc(Br)cc2)o1)Nc1cccc(C(=O)O)c1	-9.2	0.6	-22.5	-1.4	-7.2	1.4
COc1cc(OC)cc(C(=O)NC(=S)NNC(=O)Cc2cccs2)c1	0.1	4.9	-5.2	-2.3	99.3*	1.2
CCC(=O)N1CCc2cc(S(=O)(=O)CCC(=O)Nc3cccc(F)c3)ccc21	-3.0	nt	nt	nt	97.9*	-0.6
O=C(Cc1cccnc1)N1CC(=O)N2[C@H](CO)[C@@H](c3ccc(C4=CCCC4)cc3)[C@H]2C1	nt	1.9	nt	nt	nt	nt
COCC(=O)N1[C@@H]2CN(C(=O)c3ccccc3)c3ccccc3[C@@H]2[C@@H]1CO	nt	0.5	nt	nt	nt	nt
Fc1ccc(/C=N/NC(=S)Nc2cccnc2)cc1F	3.0	-6.2	nt	-1.4	27.4	-0.3
Nc1nc2ccc(O)cc2s1	-0.9	nt	-6.7	-1.0	99.2*	2.9
COCC(=O)N(C)C[C@@H]1Oc2cc(-c3ccc(C#N)cc3)ccc2S(=O)(=O)N([C@H](C)CO)C[C@H]1C	nt	-2.1	nt	nt	nt	nt
COc1ccc(/C=N/NC(=O)c2cccc(NC(=O)c3ccccc3Cl)c2)cc1	34.3*	-0.5	3.0	-0.2	-2.3	0.8
O=C1C=C(NCCc2cc(Br)c(O)c(Br)c2)C(=O)c2ncccc21	-20.1	96.0*	nt	137.1*	nt	1.9
CO[C@H]1CN(C)C(=O)c2ccc(NC(=O)C3CCCC3)cc2OC[C@H](C)N(CCC(F)(F)F)C[C@@H]1C	nt	0.8	nt	nt	nt	nt
CCc1ccc(CNc2ccc(O)cc2)cc1	10.3	nt	-12.8	nt	83.6*	0.1
CSCC[C@H](NC(=O)[C@H](Cc1ccccc1)n1c(=O)[nH]c2ccccc2c1=O)C(=O)N1CCC[C@@H]1C(=O)O	-0.4	-0.1	734.7*	nt	-5.8	-3.2
CCOc1ccc(Br)cc1C(=O)Nc1ccc(C(=O)NCC(C)C)cc1	114.9*	nt	3.3	-1.2	-3.0	-0.4
CCc1cc(-c2n[nH]c(=S)n2Cc2ccccc2)cs1	1.8	nt	-0.1	10.1	92.2*	-1.1
Cc1ccc(S(=O)(=O)Nc2ccc3c(c2)C(=O)N([C@H](C)CO)C[C@@H](C)[C@H](CN(C)S(C)(=O)=O)OCCCC[C@@H](C)O3)cc1	nt	-3.3	nt	nt	nt	nt
O=C1NNC(c2ccccc2)=N/C1=C\c1ccco1	2.3	31.2	-8.7	35.1	3.8	-0.1
CCCNC(=O)CS(=O)Cc1nc(-c2ccccc2C)oc1C (stereo unspecified)	2.1	1.8	-0.3	nt	99.3*	-6.0
CO[C@@H]1CN(C)C(=O)c2cccc(C#N)c2OCC[C@@H]2CC[C@@H](OC)[C@@H](CN(C)C(=O)[C@H]1C)O2	nt	-19.9	nt	nt	nt	nt
CO[C@H]1CN(C)C(=O)c2cc(NC(=O)C3CCOCC3)ccc2OC[C@H](C)N(Cc2nccs2)C[C@@H]1C	nt	0.8	nt	nt	nt	nt
O=c1oc2ccccc2cc1-c1csc(NN=C2CCCC2)n1	3.2	nt	10.2	2.1	97.9*	-0.9
CO[C@@H]1CN(C)C(=O)c2cc(NC(=O)NC3CCCCC3)ccc2OC[C@@H](C)N(CC2CC2)C[C@H]1C	nt	-0.2	nt	nt	nt	nt
COc1ccc(Br)cc1-c1nc(CCl)cs1	0.5	-0.9	-5.6	1.6	94.8*	0.5
SMILES	Glyco luc inh	Casp6 inh	Mot1-301 SUMO	NSD2 inh	ALR inh	CDK5 inh
CCCSc1nc(O)c(C2OC(=O)c3c2ccc(OC)c3OC)c(=O)n1-c1ccccc1 (stereo unspecified)	4.4	nt	2.9	-3.6	7.7	1.9
CC1(CCc2ccccc2)NC(=S)N(c2ccc(Cl)cc2)N1 (stereo unspecified)	2.5	nt	45.3	9.6	93.9*	0.0
COc1ccc(NC(=O)Nc2ccc3c(c2)C(=O)N([C@@H](C)CO)C[C@@H](C)[C@@H](CN(C)C(=O)NC(C)C)O3)cc1	nt	0.3	nt	nt	nt	nt
CN1C(=O)c2cc(NC(=O)c3cccs3)ccc2OC[C@H]2O[C@H](CC(=O)NCCN3CCCCC3)CC[C@@H]21	nt	1.9	nt	nt	nt	nt
Clc1ccc(C2=CSC3=NCCN23)cc1Cl	-2.6	nt	3.6	16.5	96.8*	-2.4
Cc1cn2nc(N)c3ccccc3c2n1	1.2	nt	-0.8	3.5	-3.6	-0.9
CCS(=O)(=O)N1CC(=O)N2[C@@H](CO)[C@H](c3ccc(-c4cccc(F)c4)cc3)[C@@H]2C1	nt	1.7	nt	nt	nt	nt
Oc1ccc(/C=N/NC(=S)NC2CC3CCC2C3)cc1 (stereo unspecified)	-5.4	1.1	4.1	3.2	98.7*	-3.1
Cc1cccc(C)c1Nc1c(-c2ccsc2)nc2ncccn12	1.0	nt	-7.2	-4.6	98.2*	0.0
C[C@@H]1CN([C@@H](C)CO)C(=O)Cc2cc(NC(=O)CCC(F)(F)F)ccc2O[C@H]1CN(C)CC1CCCCC1	nt	-1.7	nt	nt	nt	nt
O=C(O)c1ccc(N2CCCCC2)cc1	0.7	0.3	12.3	0.3	-3.7	0.5
CN(C)c1ccc2c(c1)[C@@H]1C[C@H](CC(=O)O)O[C@H](CO)[C@@H]1O2	nt	-0.7	nt	nt	nt	nt
COc1ccc(/C=N/n2c(=O)[nH]c3c([nH]c4ccc(C)cc43)c2=O)cc1CN1CCOCC1	1.2	1.2	nt	-0.6	nt	-0.3
Cc1ccccc1S(=O)(=O)N1C[C@@H](O)COC[C@@H]2O[C@@H](CC(=O)O)CC[C@H]21	nt	1.9	nt	nt	nt	nt
O=S1(=O)N=C(Nc2ccc(O)cc2)c2ccccc21	1.1	1.2	-15.0	2.0	98.5*	0.5
Cc1ccc(S(=O)(=O)NCC[C@H]2CC[C@@H](NC(=O)c3cccnc3)[C@@H](CO)O2)cc1	nt	5.6	nt	nt	nt	nt
COc1ccc2[nH]cc(C(=O)CNc3nc(C)cs3)c2c1	0.6	nt	-4.1	-3.7	81.2*	-0.3
CO[C@@H]1CN(C)C(=O)c2ccc(NC(=O)C3CC3)cc2OC[C@@H](C)N(C)C[C@H]1C	nt	98.8*	nt	nt	nt	nt
O=c1ccc(-c2ccccc2)n[nH]1	2.6	-0.5	4.4	nt	-8.4	-0.8
O=[N+]([O-])c1ccc(Nc2ccccc2)c2nonc12	-1.2	7.9	46.8	23.9	30.2	0.1
O=C(Nc1ccc(F)cc1)N1C[C@@H]2[C@H](c3ccccc31)[C@H](CO)N2C(=O)c1ccccc1F	nt	-9.5	nt	nt	nt	nt
O=C(O)CN1C(=O)/C(=C\c2ccccc2OCc2ccc(Cl)cc2Cl)SC1=S	-10.8	52.0*	-19.9	8.1	86.8*	-0.3
CCCCCCSc1cccc(-c2nc3ccc(C)cn3c2NC2CCCCC2)c1	-6.1	0.8	-18.6	nt	nt	-0.5
CCOC(=O)c1ccc2[nH]c3c(c2c1)CCCC3O (stereo unspecified)	1.6	0.7	6.7	0.7	-2.4	-3.3

From PubChem BioAssay
